Measured values reported in PubChem BioAssay.
Active and inactive are the calls of the source.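 The calls were made as follows: active = thallium flux through the channel raised or lowered by more than 3 SD from vehicle-only wells, actives on both sides; inactive = the rest.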

Assays:
Test in all cases: modulators of BK channel variants, profiling panel, selectivity assay, cell-based, U2OS BacMam, thallium flux, beta subunits (AID 1259406);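 also: initial slope of Thallos dye fluorescence rise after thallium is added; log ratio against the mean of 0.3% DMSO vehicle wells on the same plate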
[1] = tested on: F380Y; conditions: at 30 µM
[2] = tested on: F380Y/beta1; conditions: at 30 µM
[3] = tested on: F380Y/beta2Delta; conditions: at 30 µM
[4] = tested on: F380Y/beta4; conditions: at 30 µM
[5] = target: Calcium-activated potassium channel subunit alpha-1 (Homo sapiens) + Leucine-rich repeat-containing protein 26 (Homo sapiens) (UniProt Q12791+Q2I0M4); conditions: F380Y/Slo1WT/gamma1, at 30 µM
Chain of Calcium-activated potassium channel subunit alpha-1 (Homo sapiens) + Leucine-rich repeat-containing protein 26 (Homo sapiens) (Q2I0M4 whole entry, looked up, one chain of several): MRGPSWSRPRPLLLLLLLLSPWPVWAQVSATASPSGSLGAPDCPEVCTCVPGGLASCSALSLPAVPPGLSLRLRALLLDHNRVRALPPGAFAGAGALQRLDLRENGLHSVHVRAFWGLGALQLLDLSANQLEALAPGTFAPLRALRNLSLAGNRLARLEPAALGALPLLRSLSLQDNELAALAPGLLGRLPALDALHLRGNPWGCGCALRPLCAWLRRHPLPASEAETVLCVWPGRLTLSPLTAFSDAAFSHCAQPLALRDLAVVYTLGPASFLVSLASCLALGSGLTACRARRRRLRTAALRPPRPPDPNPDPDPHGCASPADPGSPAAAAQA

[6] = tested on: R275C; conditions: at 30 µM
[7] = tested on: R275C/beta1; conditions: at 30 µM
[8] = tested on: R275C/beta2Delta; conditions: at 30 µM
[9] = tested on: R275C/beta4; conditions: at 30 µM
[10] = tested on: R275C/Slo1WT/beta2; conditions: at 30 µM

Measured: log fold change Tl+ flux

COC(OC)c1ccc(C#N)c(SC)n1
inactive: [1] 0.0176 | [2] -0.0051 | [3] 0.00992 | [4] 0.0407 | [5] -0.00294 | [6] -0.0258 | [7] -0.00195 | [8] 0.0434 | [9] -0.0479 | [10] -0.0163

Cc1cnc(N)c(C)n1
inactive: [1] 0.0781 | [2] 0.0374 | [3] 0.0872 | [4] -0.0219 | [5] 0.00805 | [6] -0.0212 | [7] -0.0766 | [8] 0.039 | [9] -0.0212 | [10] 0.0123

CSc1nnc(SCC(=O)c2ccc3c(c2)OCCO3)s1
inactive: [1] -0.00388 | [2] -0.019 | [3] -0.0362 | [4] -0.049 | [5] -0.0346 | [6] -0.06 | [10] -0.0418
active: [7] -0.119 | [8] -0.146 | [9] -0.0816

O=C(ON(C(=O)c1ccc(F)cc1)C1C2CC3CC(C2)CC1C3)c1ccc(F)cc1 (stereo not given)
inactive: [1] 0.0231 | [2] -0.0234 | [3] 0.00474 | [4] 0.0374 | [5] 0.0901 | [6] 0.0436 | [7] -0.0159 | [8] 0.00798 | [9] 0.0539 | [10] 0.0295

O=C(Nc1ccccc1)OCc1cc(-c2ccccc2)c(C(F)(F)F)s1
inactive: [1] -0.0321 | [2] -0.0201 | [3] -0.0141 | [8] 0.0124 | [9] -0.0566 | [10] -0.0586
active: [4] -0.21 | [5] -0.173 | [6] -0.0877 | [7] -0.141

O=C1CCC(=O)N1c1ccc(S(=O)(=O)NCCCN2CCN(Cc3ccccc3)CC2)cc1
inactive: [1] 0.0288 | [2] 0.0192 | [3] -0.00712 | [4] -0.0181 | [5] 0.0299 | [6] -0.0386 | [7] 0.0158 | [8] -0.00414 | [9] -0.00195 | [10] -0.018

COc1cccc(C(=O)Nc2cc(F)c(Br)cc2F)c1
inactive: [1] -0.0206 | [2] -0.0212 | [3] -0.00467 | [4] -0.0131 | [5] -0.0252 | [6] -0.0759 | [7] -0.106 | [8] -0.0756 | [9] -0.0731 | [10] -0.0319

Cc1cc(N=CN(C)C)c2ccccc2n1
inactive: [1] 0.0195 | [2] 0.00784 | [3] 0.0182 | [4] -0.00491 | [5] 0.00683 | [6] 0.0312 | [7] 0.046 | [8] 0.0104 | [9] 0.0114 | [10] -0.0666

Fc1cccc(Cl)c1CSc1nccn1-c1cccnc1
inactive: [1] 0.00886 | [2] 0.00855 | [3] 0.00345 | [4] 0.0175 | [5] 0.00834 | [6] 0.0131 | [7] 0.0289 | [8] 0.0125 | [9] 0.0207 | [10] 0.0418

O=C(O)CC1(CC(=O)Nc2cccc3nsnc23)CCCCC1
inactive: [1] 0.0408 | [2] 0.0186 | [3] 0.0387 | [4] 0.0555 | [5] 0.00374 | [6] 0.055 | [7] 0.00874 | [8] 0.00584 | [9] 0.0536 | [10] 0.0319

COC(=O)c1cc(C)nc(Sc2n[nH]c(-c3cc(Cl)cc(Cl)c3)n2)n1
active: [2] 0.0897
inactive: [1] -0.0391 | [3] 0.0312 | [4] 0.046 | [5] 0.044 | [6] 0.00719 | [7] 0.0447 | [8] 0.0581 | [9] 0.0071 | [10] 0.059

O=c1c(Cl)c(N2CCOCC2)cnn1-c1cnc2ccccc2n1
inactive: [1] -0.0015 | [2] 0.00611 | [3] 0.0635 | [4] 0.0417 | [5] 0.0667 | [6] 0.00311 | [7] -0.0364 | [8] 0.032 | [9] -0.0173 | [10] 0.0145

ONC=Nc1nonc1-c1cccnc1
inactive: [1] 0.00986 | [2] -0.0105 | [3] -0.0403 | [4] 0.000104 | [5] -0.0369 | [6] -0.0128 | [7] 0.016 | [8] -0.0342 | [9] -0.00156 | [10] 0.00719

COC(=O)C(O)(c1ccc(NC(=O)c2ccc(Cl)c(Cl)c2)cc1)C(F)(F)F (stereo not given)
inactive: [1] -0.0296 | [3] -0.0715 | [5] 0.0984 | [10] 0.0206
active: [2] 0.0948 | [4] 0.112 | [6] 0.0903 | [7] 0.216 | [8] 0.0948 | [9] 0.263

CC(=O)OCC(OC(C)=O)C(OC(C)=O)C(OC(C)=O)C(C#N)OC(C)=O (stereo not given)
inactive: [1] 0.0435 | [2] -0.00373 | [3] 0.0398 | [4] 0.0383 | [5] -0.00671 | [6] -0.00122 | [7] -0.0156 | [8] 0.0587 | [9] -0.0186 | [10] -0.0705

N#CC(=Cc1cccs1)C(N)=O
inactive: [1] 0.0135 | [2] 0.00229 | [3] 0.0332 | [4] -0.0391 | [5] -0.00699 | [6] 0.00755 | [7] -0.00113 | [8] 0.0185 | [9] 0.00837 | [10] -0.0032

O=C1c2cc(S(=O)(=O)O)ccc2CCC1S(=O)(=O)O (stereo not given)
active: [2] 0.132 | [3] 0.167 | [8] 0.151
inactive: [1] 0.0577 | [4] 0.0447 | [5] -0.0209 | [6] 0.0448 | [7] 0.0433 | [9] 0.0299 | [10] -0.0389

COC(=O)c1sccc1NN=C(C)c1ccc(NC(=O)C(Cl)Cl)cc1
inactive: [1] 0.0593 | [2] -0.0356 | [3] 0.0103 | [4] -0.0317 | [5] 0.0385 | [6] -0.0133 | [7] -0.0386 | [8] -0.0375 | [9] -0.0101 | [10] 0.0362

CC(C)(C)c1cc2nc(C(F)(F)F)cc(NN=Cc3ccccc3)n2n1
inactive: [1] 0.0101 | [2] 0.0617 | [3] 0.0191 | [4] -0.0217 | [5] -0.0501 | [6] -0.0499 | [7] -0.0176 | [8] -0.0336 | [9] -0.0304 | [10] -0.0137

O=C(NC(=O)C12CC3CC(CC(C3)C1)C2)Nc1ccc(Cl)cc1
inactive: [1] 0.00432 | [2] -0.0267 | [3] -0.0384 | [4] -0.0415 | [5] 0.0168 | [6] -0.00652 | [7] -0.0129 | [8] -0.0163 | [9] 0.0337 | [10] -0.0195

O=C(O)CCSc1ccc2ccccc2c1
inactive: [1] -0.00784 | [2] 0.0347 | [3] -0.0447 | [4] 0.0271 | [5] -0.000304 | [6] 0.0461 | [7] 0.0425 | [8] -0.00975 | [9] -0.0121 | [10] 0.000781

Cc1ccc(S(C)(=O)=NC(=O)c2ccc(-c3cc(C(F)(F)F)nn3C)s2)cc1 (stereo not given)
inactive: [1] -0.000678 | [2] 0.0247 | [3] -0.011 | [4] 0.0284 | [5] 0.0389 | [6] -0.0362 | [7] 0.013 | [8] 0.015 | [9] 0.00574 | [10] 0.0204

O=C(c1ccccc1)c1ccc2c(c1)Cc1ccccc1-2
inactive: [1] 0.00926 | [2] -0.00651 | [3] 0.0385 | [5] -0.0649 | [7] -0.0486 | [8] -0.00396 | [9] 0.00762 | [10] -0.0152
active: [4] -0.103 | [6] -0.0862

Cc1ccc(C)n1N(C)c1ccc([N+](=O)[O-])cn1
inactive: [2] -0.0343 | [3] -0.0717 | [4] 0.0203 | [5] -0.0125 | [6] -0.0076 | [7] -0.0949 | [8] -0.0509 | [9] 0.0498 | [10] 0.00416
active: [1] -0.186

Cc1ccc(C(=O)CC(=CC(=C(C#N)c2ccc([N+](=O)[O-])cc2)c2ccc(C)cc2)c2ccccc2)cc1
inactive: [1] 0.00161 | [2] 0.0132 | [3] -0.0182 | [4] -0.0433 | [5] -0.0481 | [6] -0.0132 | [7] -0.025 | [8] -0.0508 | [9] -0.0482 | [10] -0.0297

NC(=NNC(=O)c1cccnc1)c1ccncc1
inactive: [1] 0.0309 | [2] -0.00892 | [3] 0.0142 | [4] 0.00925 | [5] -0.00474 | [6] -0.039 | [7] 0.0056 | [8] 0.00736 | [9] 0.00943 | [10] -0.0381
